Laboratory results: PubChem BioAssay AID1159580 (chemical genetic matrix, 2015)
About 2,000 (36%) of roughly 5,500 compounds were called active. About 18% were inconclusive and are not listed. Cut-off read from the data, not from the text of the source: active = normalized growth mostly below about 0.91 (no sharp cut-off); inconclusive = no clear call, values can overlap the other calls; inactive = mostly above about 0.92. The list shows a part of the results. Where a SMILES comes first, the peptide text is derived from it. Bridges are numbered along the chain shown (N, C = ends). [ ]: non-standard residue; d: D form. The star is where a group is joined. ξ: configuration not given here. ξDab(CH2SO3H) = NC(CCNCS(=O)(=O)O)C(=O)O; Heptanoyl(6-Me) = CC(C)CCCCC(=O)*; Dab = NCC[CH](N)C(=O)O

Assay: chemical genetic growth profiling, strain panel (AID 1159580);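 note: tested at 20 µM; growth read once vehicle control cultures reached saturation at 30 °C; 1 = growth at the plate median or of vehicle wells; lower values mean less growth of the strain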
Details: growth OD

Measured: normalized growth

CCC(C)C1NC(=O)C(CCNCS(=O)(=O)O)NC(=O)C(NC(=O)C(CCNCS(=O)(=O)O)NC(=O)C(NC(=O)C(CCNCS(=O)(=O)O)NC(=O)CCCCC(C)C)C(C)O)CCNC(=O)C(C(C)O)NC(=O)C(CCNCS(=O)(=O)O)NC(=O)C(CCNCS(=O)(=O)O)NC(=O)C(C(C)CC)NC1=O (configuration not stated) ({Heptanoyl(6-Me)}-[ξDab(CH2SO3H)]T[ξDab(CH2SO3H)][Dab][ξDab(CH2SO3H)]II[ξDab(CH2SO3H)][ξDab(CH2SO3H)]T; lactam 4-C; configuration not given here)
inactive: S. cerevisiae deletion strains, locus YJR075W, strain HOC1, stronger effect = lower value 1 | S. cerevisiae deletion strains, locus YKL009W, strain mrt4, stronger effect = lower value 0.986 | S. cerevisiae deletion strains, locus YKL068W, stronger effect = lower value 0.964 | S. cerevisiae deletion strains, locus YKL085W, strain MDH1 (second series), stronger effect = lower value 0.951 | S. cerevisiae deletion strains, locus YKL085W, strain MDH1, stronger effect = lower value 0.951 | S. cerevisiae deletion strains, locus YKL160W, strain elf1, stronger effect = lower value 1.02 | S. cerevisiae deletion strains, locus YKL190W, strain CNB1, stronger effect = lower value 0.969 | S. cerevisiae deletion strains, locus YKR001C, strain vps1, stronger effect = lower value 0.972 | S. cerevisiae deletion strains, locus YKR026C, strain gcn3, stronger effect = lower value 0.98 | S. cerevisiae deletion strains, locus YKR091W, strain srl3, stronger effect = lower value 0.98 | S. cerevisiae deletion strains, locus YLL001W, strain dnm1, stronger effect = lower value 0.994 | S. cerevisiae deletion strains, locus YLL026W, stronger effect = lower value 0.997 | S. cerevisiae deletion strains, locus YLL041C, strain sdh2, stronger effect = lower value 0.993 | S. cerevisiae deletion strains, locus YLR027C, strain aat2, stronger effect = lower value 0.995 | S. cerevisiae deletion strains, locus YLR039C, strain RIC1, stronger effect = lower value 0.962 | S. cerevisiae deletion strains, locus YLR058C, strain SHM2, stronger effect = lower value 0.988 | S. cerevisiae deletion strains, locus YLR102C, strain apc9, stronger effect = lower value 0.962 | S. cerevisiae deletion strains, locus YLR113W, strain HOG1, stronger effect = lower value 1.1 | S. cerevisiae deletion strains, locus YLR221C, strain rsa3, stronger effect = lower value 0.99 | S. cerevisiae deletion strains, locus YLR258W, strain gsy2, stronger effect = lower value 0.99 | S. cerevisiae deletion strains, locus YLR262C, strain YPT6 (second series), stronger effect = lower value 0.997 | S. cerevisiae deletion strains, locus YLR262C, strain YPT6, stronger effect = lower value 0.992 | S. cerevisiae deletion strains, locus YLR268W, strain sec22, stronger effect = lower value 0.978 | S. cerevisiae deletion strains, locus YLR320W, strain mms22, stronger effect = lower value 0.96 | S. cerevisiae deletion strains, locus YLR330W, strain CHS5, stronger effect = lower value 0.968 | S. cerevisiae deletion strains, locus YLR342W, strain FKS1 (second series), stronger effect = lower value 1.02 | S. cerevisiae deletion strains, locus YLR342W, strain FKS1, stronger effect = lower value 1 | S. cerevisiae deletion strains, locus YLR357W, strain rsc2, stronger effect = lower value 0.963 | S. cerevisiae deletion strains, locus YLR370C, strain arc18, stronger effect = lower value 0.979 | S. cerevisiae deletion strains, locus YLR371W, strain rom2, stronger effect = lower value 0.962 | S. cerevisiae deletion strains, locus YLR384C, strain iki3, stronger effect = lower value 0.998 | S. cerevisiae deletion strains, locus YLR418C, strain cdc73, stronger effect = lower value 0.989 | S. cerevisiae deletion strains, locus YML016C, strain PPZ1, stronger effect = lower value 0.978 | S. cerevisiae deletion strains, locus YML032C, strain rad52, stronger effect = lower value 0.963 | S. cerevisiae deletion strains, locus YML120C, strain ndi1, stronger effect = lower value 0.971 | S. cerevisiae deletion strains, locus YML124C, strain tub3, stronger effect = lower value 0.964 | S. cerevisiae deletion strains, locus YMR058W, strain fet3, stronger effect = lower value 0.987 | S. cerevisiae deletion strains, locus YMR078C, strain ctf18, stronger effect = lower value 0.976 | S. cerevisiae deletion strains, locus YMR125W, strain sto1, stronger effect = lower value 0.973 | S. cerevisiae deletion strains, locus YMR129W, stronger effect = lower value 0.979 | S. cerevisiae deletion strains, locus YMR205C, strain PFK2, stronger effect = lower value 0.958 | S. cerevisiae deletion strains, locus YMR223W, strain ubp8, stronger effect = lower value 0.99 | S. cerevisiae deletion strains, locus YMR231W, strain pep5, stronger effect = lower value 0.987 | S. cerevisiae deletion strains, locus YMR263W, strain SAP30, stronger effect = lower value 0.985 | S. cerevisiae deletion strains, locus YMR307W, strain GAS1, stronger effect = lower value 1.12 | S. cerevisiae deletion strains, locus YNL067W, strain RPL9B, stronger effect = lower value 0.991 | S. cerevisiae deletion strains, locus YNL071W, strain lat1, stronger effect = lower value 0.981 | S. cerevisiae deletion strains, locus YNL128W, strain TEP1, stronger effect = lower value 0.971 | S. cerevisiae deletion strains, locus YNL153C, strain GIM3, stronger effect = lower value 0.987 | S. cerevisiae deletion strains, locus YNL183C, strain NPR1, stronger effect = lower value 0.935 | S. cerevisiae deletion strains, locus YNL209W, strain ssb2, stronger effect = lower value 1.02 | S. cerevisiae deletion strains, locus YNL233W, strain BNI4, stronger effect = lower value 0.996 | S. cerevisiae deletion strains, locus YNL248C, strain rpa49, stronger effect = lower value 1.02 | S. cerevisiae deletion strains, locus YNL250W, strain rad50, stronger effect = lower value 0.95 | S. cerevisiae deletion strains, locus YNL271C, strain bni1, stronger effect = lower value 0.963 | S. cerevisiae deletion strains, locus YNL298W, strain CLA4, stronger effect = lower value 0.974 | S. cerevisiae deletion strains, locus YNL307C, strain MCK1, stronger effect = lower value 0.982 | S. cerevisiae deletion strains, locus YNL322C, strain KRE1 (second series), stronger effect = lower value 0.983 | S. cerevisiae deletion strains, locus YNL322C, strain KRE1, stronger effect = lower value 0.972 | S. cerevisiae deletion strains, locus YNR049C, strain mso1, stronger effect = lower value 0.994 | S. cerevisiae deletion strains, locus YNR052C, strain pop2, stronger effect = lower value 0.968 | S. cerevisiae deletion strains, locus YOL006C, strain TOP1, stronger effect = lower value 1.02 | S. cerevisiae deletion strains, locus YOL012C, strain htz1 0.945 | S. cerevisiae deletion strains, locus YOL147C, strain pex11, stronger effect = lower value 0.982 | S. cerevisiae deletion strains, locus YOR001W, strain rrp6, stronger effect = lower value 0.961 | S. cerevisiae deletion strains, locus YOR061W, strain CKA2, stronger effect = lower value 0.978 | S. cerevisiae deletion strains, locus YOR069W, strain VPS5, stronger effect = lower value 0.983 | S. cerevisiae deletion strains, locus YOR070C, strain gyp1, stronger effect = lower value 0.996 | S. cerevisiae deletion strains, locus YOR080W, strain dia2, stronger effect = lower value 0.984 | S. cerevisiae deletion strains, locus YOR083W, strain WHI5, stronger effect = lower value 0.987 | S. cerevisiae deletion strains, locus YOR106W, strain vam3, stronger effect = lower value 1.03 | S. cerevisiae deletion strains, locus YOR136W, strain idh2, stronger effect = lower value 0.966 | S. cerevisiae deletion strains, locus YOR144C, strain elg1, stronger effect = lower value 0.962 | S. cerevisiae deletion strains, locus YOR184W, strain ser1, stronger effect = lower value 1.01 | S. cerevisiae deletion strains, locus YOR231W, strain MKK1, stronger effect = lower value 0.998 | S. cerevisiae deletion strains, locus YOR265W, strain rbl2, stronger effect = lower value 0.998 | S. cerevisiae deletion strains, locus YOR270C, strain vph1, stronger effect = lower value 0.834 | S. cerevisiae deletion strains, locus YOR290C, strain snf2, stronger effect = lower value 1.01 | S. cerevisiae deletion strains, locus YOR316C, strain cot1, stronger effect = lower value 0.947 | S. cerevisiae deletion strains, locus YPL051W, strain arl3, stronger effect = lower value 1 | S. cerevisiae deletion strains, locus YPL055C, strain LGE1, stronger effect = lower value 0.991 | S. cerevisiae deletion strains, locus YPL078C, strain atp4, stronger effect = lower value 0.998 | S. cerevisiae deletion strains, locus YPL106C, strain sse1, stronger effect = lower value 0.941 | S. cerevisiae deletion strains, locus YPL240C, strain hsp82, stronger effect = lower value 0.988 | S. cerevisiae deletion strains, locus YPL241C, strain CIN2, stronger effect = lower value 0.974 | S. cerevisiae deletion strains, locus YPL256C, strain CLN2, stronger effect = lower value 1.06 | S. cerevisiae deletion strains, locus YPR119W, strain clb2, stronger effect = lower value 0.955 | S. cerevisiae deletion strains, locus YPR141C, strain kar3, stronger effect = lower value 0.937 | S. cerevisiae deletion strains, locus YPR163C, strain tif3, stronger effect = lower value 0.971 | S. cerevisiae deletion strains, locus YPR167C, strain met16, stronger effect = lower value 0.945 | S. cerevisiae deletion strains, strain wtn01, stronger effect = lower value 0.973 | S. cerevisiae strains, strain wild type, stronger effect = lower value 0.98
